Out of some 220,000 compounds screened, about 910 (0.41%) were called active.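 The calls were made as follows: active = primary inhibition above the hit cutoff, then over 50% inhibition at one or more dose response concentrations (cut at about 23% in these data, passing the limit was not always enough); inconclusive = conflicting primary data, or primary hits not chosen for dose response; inactive = low primary inhibition, or under 50% at every dose.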 Many of the other results were omitted from the sample, so actives are more common in it than they were. Potency and affinity values are given separately.
target: Aminopeptidase N (Plasmodium falciparum (isolate 3D7)) (UniProt O96935); assay: malaria alanyl aminopeptidase activity blockers – biochemical, fluorogenic H-Leu-NHMec substrate, 1536-well (AID 1445); settings: recombinant M1AAP, H-Leu-NHMec fluorogenic kinetic assay; at 30 µM, hits give high values unless noted;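 also: plate controls were DMSO full reaction for no effect and no enzyme background for full effect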
Sequence (O96935 whole entry, looked up): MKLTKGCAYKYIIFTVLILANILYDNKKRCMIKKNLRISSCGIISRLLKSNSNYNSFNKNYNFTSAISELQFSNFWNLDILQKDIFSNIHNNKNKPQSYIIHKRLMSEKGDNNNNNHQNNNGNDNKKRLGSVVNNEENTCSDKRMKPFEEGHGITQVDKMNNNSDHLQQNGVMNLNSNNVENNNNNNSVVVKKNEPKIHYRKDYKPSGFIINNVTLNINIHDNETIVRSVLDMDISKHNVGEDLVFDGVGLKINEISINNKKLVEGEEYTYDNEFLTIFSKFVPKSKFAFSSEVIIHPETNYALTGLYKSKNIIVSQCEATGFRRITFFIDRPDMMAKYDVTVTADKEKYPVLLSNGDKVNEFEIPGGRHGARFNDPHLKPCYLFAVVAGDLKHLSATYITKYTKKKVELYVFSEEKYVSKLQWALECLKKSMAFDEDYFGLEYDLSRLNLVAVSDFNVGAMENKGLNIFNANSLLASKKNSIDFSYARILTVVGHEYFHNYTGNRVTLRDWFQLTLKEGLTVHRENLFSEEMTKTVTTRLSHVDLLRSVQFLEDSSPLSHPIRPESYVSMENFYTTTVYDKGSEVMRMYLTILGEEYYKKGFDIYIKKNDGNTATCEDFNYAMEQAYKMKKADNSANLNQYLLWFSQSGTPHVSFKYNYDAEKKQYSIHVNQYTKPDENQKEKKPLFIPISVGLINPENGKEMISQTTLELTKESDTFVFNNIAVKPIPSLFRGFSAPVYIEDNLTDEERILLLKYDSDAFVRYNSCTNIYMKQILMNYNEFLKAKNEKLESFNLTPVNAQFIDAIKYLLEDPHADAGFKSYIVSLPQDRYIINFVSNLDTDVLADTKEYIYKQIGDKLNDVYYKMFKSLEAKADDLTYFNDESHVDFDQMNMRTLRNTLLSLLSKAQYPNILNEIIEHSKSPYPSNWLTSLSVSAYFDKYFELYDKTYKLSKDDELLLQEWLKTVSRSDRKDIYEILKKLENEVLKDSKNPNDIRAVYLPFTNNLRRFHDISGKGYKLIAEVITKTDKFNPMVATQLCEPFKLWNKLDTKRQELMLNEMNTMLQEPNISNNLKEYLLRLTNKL

Row | Structure (SMILES) | inhibition
1 | O=C(CCN1CCN(C(=O)c2ccco2)CC1)Nc1ccc(F)cc1 | 1.29% (inactive)
2 | COC(=O)C1=C(N)Oc2cc(C)n(CCCn3ccnc3)c(=O)c2C1c1ccc(Cl)cc1 (centres undefined) | 27.9% (active)
3 | Cc1nnc2sc(-c3ccccn3)nn12 | -1.47% (inactive)
4 | Nc1ccccc1SCc1ccccc1Cl | 1.31% (inactive)
5 | COC(=O)c1ccccc1NC(=O)CNC(=O)c1ccco1 | 7.08% (inactive)
6 | CCc1ccc(S(=O)(=O)NCc2csc(C)n2)s1 | 9.49% (inactive)
7 | CCOc1ccc(C2c3c(oc4ccccc4c3=O)C(=O)N2CCCN2CCOCC2)cc1 (centres undefined) | 2.52% (inactive)
8 | COc1ccc2c(c1)C=C(CN1CCN(C(C)C)C(CCO)C1)CO2 (centres undefined) | -13.9% (inactive)
9 | O=C(C1CCCCN1S(=O)(=O)c1ccccc1[N+](=O)[O-])N1CCCC1 (centres undefined) | -3.36% (inactive)
10 | CN(C)CCCNC(=S)Nc1ccc(Br)cc1 | -1.23% (inactive)
11 | O=c1cc(-c2ccccc2Cl)oc2c(NS(=O)(=O)c3ccccc3C(F)(F)F)ccc(O)c12 | 10.4% (inactive)
12 | CCOc1cc(/C=C2\SC(=O)N=C2N)ccc1O | 22% (inactive)
13 | CC(NCC1(N2CCOCC2)CCCCC1)C(=O)Nc1ccc(Cl)cc1Cl (centres undefined) | -2.83% (inactive)
14 | COc1ccc(NC(=O)C(C)N2C(=O)c3ccccc3C2=O)cc1S(=O)(=O)N1CCOCC1 (centres undefined) | 9.37% (inactive)
15 | COc1ccccc1NC(=O)C1=C(C)NC(=O)NC1c1ccccc1F (centres undefined) | 5.11% (inactive)
16 | Cc1cccc(S(=O)(=O)c2c(N)n(Cc3ccco3)c3nc4ccccc4nc23)c1 | 20.6% (inactive)
17 | CC(=O)NS(=O)(=O)c1ccc(N=c2ssc3c2-c2cc(C)ccc2NC3(C)C)cc1 | 9.04% (inactive)
18 | COCCN(CCOC)Cc1c(O)ccc2c3c(c(=O)oc12)CCC3 | 4.7% (inactive)
19 | CCC(C)NC(=O)C1CCN(S(=O)(=O)c2ccc(OC)cc2)CC1 (centres undefined) | 4.22% (inactive)
20 | Cc1ccc(C2C(=O)N(C3CCC(C)CC3)CC(=O)N2C2CC2)cc1 (centres undefined) | 6.72% (inactive)
21 | NC(=NCCc1c[nH]c2ccccc12)NC(=O)c1ccc(Cl)cc1 | 2.62% (inactive)
22 | CC(C(=O)NC1=NCCS1)N1C(=O)c2ccccc2C1=O (centres undefined) | 22.3% (inactive)

Row | Structure (SMILES) | inhibition
23 | CCOP(=O)(OCC)c1nc(-c2cccc3ccccc23)oc1NCc1ccc(OC)cc1 | 16.1% (inactive)
24 | O=C(COc1ncnc2ccccc12)NCCc1ccccc1 | 1.63% (inactive)
25 | Oc1c(Cl)cc(Cl)c2c1NCCC2 | 7.06% (inactive)
26 | Cc1nnc2n1NC(c1ccc(Cl)cc1)C(C(=O)N(C)C1CCCCC1)S2 (centres undefined) | 14.7% (inactive)
27 | CC1(C)CC(=O)C(C=Nc2ccccc2)=C(O)C1 | 2.69% (inactive)
28 | CCn1cc(CNC(=O)CSc2nc(-c3ccc(OC)c(OC)c3)cc(C(F)(F)F)n2)c(C)n1 | 8.78% (inactive)
29 | COc1ccc2nc(SCC(=O)N3CCCCC3)c(C#N)cc2c1 | 19.1% (inactive)
30 | CCn1c(SCC(=O)Nc2nc3ccccc3s2)nnc1-c1ccc(Br)cc1 | 4.22% (inactive)
31 | O=C(Nc1cccc(-c2cn3cccnc3n2)c1)c1ccc(Br)o1 | 2.48% (inactive)
32 | COc1cc(/C=C/C(=O)O)cc(S(=O)(=O)NCc2ccco2)c1OC | 4.28% (inactive)
33 | COCC(=O)N(Cc1ccccc1)c1ccccn1 | 17.1% (inactive)
34 | COc1ccc(NC(=O)C2CCN(S(C)(=O)=O)CC2)cc1Cl | 4.6% (inactive)
35 | COc1cccc(-n2c(CN3CCN(Cc4ccccc4)CC3)nc3ccc([N+](=O)[O-])cc3c2=O)c1 | 4.64% (inactive)
36 | O=C(O)C1C2C=CC(C2)C1C(=O)NCc1ccccn1 (centres undefined) | -0.69% (inactive)
37 | Cc1cc(C(=O)COC(=O)c2ccc(N)c([N+](=O)[O-])c2)c(C)n1-c1ccc2c(c1)OCO2 | 4.88% (inactive)
38 | CCOC(=O)C(=O)c1c(-c2ccc(C)cc2)nc2ccccn12 | 10.6% (inactive)
39 | Cc1cc(C)c2[nH]c(=O)c(C(c3nnnn3C(C)(C)C)N(Cc3ccco3)CC3CCCO3)cc2c1 (centres undefined) | 11.4% (inactive)
40 | COC(=O)CN1C(=O)C2(C(C#N)=C(N)Oc3cc(C)oc(=O)c32)c2ccccc21 (centres undefined) | 1.21% (inactive)
41 | C=CCSc1nnc(NC(=O)c2ccc(Cl)nc2)s1 | 2.22% (inactive)
42 | C/C(=N\NC(=O)CCc1ccccc1)C1C(=O)c2ccccc2C1=O | 0.57% (inactive)
43 | COc1ccc(-c2cn3cccnc3n2)cc1NC(=O)c1ccc(Br)o1 | 11.3% (inactive)
44 | COc1ccc(C(C(=O)NC(C)(C)C)N(Cc2cccs2)C(=O)CCC(=O)Nc2cc(C)on2)cc1 (centres undefined) | -3.34% (inactive)

Row | Structure (SMILES) | inhibition
45 | O=C(COC(=O)c1ccc(NS(=O)(=O)c2cccs2)cc1O)Nc1nc2ccccc2s1 | 8.12% (inactive)
46 | O=C(NN1C(=O)c2cc(Br)ccc2NC1c1cc(Br)cc(Br)c1O)c1ccncc1 (centres undefined) | 15.9% (inactive)
47 | COc1cccc(C2c3c(oc4ccccc4c3=O)C(=O)N2CCCN2CCOCC2)c1 (centres undefined) | 7.18% (inactive)
48 | CS(=O)(=O)c1ccc2nc(NC(=O)c3ccc(N4C(=O)CCC4=O)cc3)sc2c1 | 5.15% (inactive)
49 | CC(C)(C)NC(=O)NC(=O)COC(=O)CCCc1c[nH]c2ccccc12 | 3.27% (inactive)
50 | COc1ccc(C(=O)Nc2cccc(OC)c2)cc1 | 1.64% (inactive)
51 | COc1ccc(S(=O)(=O)NCCC(C)C)cc1OC | -0.02% (inactive)
52 | COCc1cc(C)n(CC(=O)OC)c(=O)c1C#N | 6.13% (inactive)
53 | CC(C)N(CCc1ccncc1)C(=O)Nc1ccc(Cl)c(Cl)c1 | -5.52% (inactive)
54 | Cc1ccc(-c2csc(NC(=O)CSc3nc4ccccc4[nH]3)n2)cc1 | 7.06% (inactive)
55 | Cc1ccc(Nc2nnc(SCC(=O)NC(Cc3c[nH]c4ccccc34)C(=O)O)s2)cc1 (centres undefined) | 22% (inactive)
56 | Cn1c(O)c(C=NCC2CCNCC2)c(=O)n(C)c1=O | -0.42% (inactive)
57 | CCNC(=O)COC(=O)C1CCC(=O)N(c2ccc(OC)cc2)C1c1ccc(OC)cc1 (centres undefined) | 12.7% (inactive)
58 | CCCCn1c(NC(=O)c2ccccc2)c(C#N)c2nc3ccccc3nc21 | 2.47% (inactive)
59 | CCC1CCCCN1C(=S)NC(=O)c1ccc([N+](=O)[O-])cc1 (centres undefined) | 5.65% (inactive)
60 | O=c1c2c(nc3nc(NCc4cccc(Cl)c4)[nH]n13)CCC2 | 9.8% (inactive)
61 | Cc1ccc(-n2c(SCC(=O)NCC3CCCO3)nc3c(c2=O)SCC3)cc1 (centres undefined) | 4.19% (inactive)
62 | CC(C)COc1ccc(C(=O)OCCN2CCOCC2)cc1 | 0.38% (inactive)
63 | Cc1noc(NS(=O)(=O)c2ccc(NC(=O)CSc3n[nH]c(-c4ccccc4)n3)cc2)c1C | 19.9% (inactive)
64 | Cc1cccc(C)c1NC(=O)C1C2C=CC(C2)C1C(=O)NCc1ccccn1 (centres undefined) | 15.1% (inactive)

Source: PubChem BioAssay AID1445 (SRMLSC, 2008)
